Experimental data from PubChem BioAssay AID493194 (Broad Institute, 2011).
Measured potencies and affinities stand elsewhere. Records with an inconclusive call do not appear.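 Rule for the calls: active = a valid curve of falling signal whose half-effect concentration is at most ten times the top tested dose; inconclusive = flat curve at 30 to 70% inhibition, or poor fit; inactive = signal rise, flat within 30%, or potency beyond limit.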

What follows are compounds tested against Scavenger receptor class B member 1 (Mus musculus) (UniProt Q61009) (assay: mouse SR-BI DiI-HDL uptake blockers – ldlA[mSR-BI] cells, fluorescence, cherry pick, dose response (AID 493194;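 note: CHO cells lacking LDL receptor and overexpressing mouse SR-BI; cellular uptake of fluorescently labeled HDL measured as cell fluorescence; 0% = median of neutral control wells and -100% = median of positive control wells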)). Settings: CHO ldlA[mSR-BI] DiI-HDL uptake fluorescence, 3 h; series mostly up to 35 µM; activity change, negative = inhibition: at the top concentration.
Chain of Scavenger receptor class B member 1 (Mus musculus) (Q61009 whole entry, looked up): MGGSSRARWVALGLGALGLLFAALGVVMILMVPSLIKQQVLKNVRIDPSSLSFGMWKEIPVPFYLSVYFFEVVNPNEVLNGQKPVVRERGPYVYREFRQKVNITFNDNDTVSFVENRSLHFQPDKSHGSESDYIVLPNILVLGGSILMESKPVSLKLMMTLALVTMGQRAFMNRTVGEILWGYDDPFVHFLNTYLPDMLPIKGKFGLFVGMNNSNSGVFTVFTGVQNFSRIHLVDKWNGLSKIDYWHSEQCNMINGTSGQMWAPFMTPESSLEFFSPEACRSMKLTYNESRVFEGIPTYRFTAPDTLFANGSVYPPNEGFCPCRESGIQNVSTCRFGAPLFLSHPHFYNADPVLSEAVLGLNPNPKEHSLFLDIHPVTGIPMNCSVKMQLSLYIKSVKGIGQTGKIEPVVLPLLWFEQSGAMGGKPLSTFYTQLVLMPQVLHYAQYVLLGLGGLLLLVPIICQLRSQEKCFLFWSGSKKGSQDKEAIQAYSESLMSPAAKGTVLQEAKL

Activity change, negative = inhibition, inactive:
O=C(Nc1cccc(-c2cn3c(n2)SCC3)c1)c1ccc2ccccc2n1 47.3%
CCn1c(C)c(C)c2cc(C(=O)Nc3cccc(Cl)c3)ccc21 -55.2%
COc1ccc(CNC(=O)C(c2ccc(C)cc2)N(Cc2cccs2)C(=O)c2ccc3c(c2)OCCO3)cc1 (stereo not drawn) 11%
COc1ccc2c(c1)CC(C1(O)C(=O)N(C)c3ccccc31)C2=O (stereo not drawn) 75.3%
CCC(C)c1ccccc1N1CC(C(=O)N2CCN(S(=O)(=O)c3cccc([N+](=O)[O-])c3)CC2)CC1=O (stereo not drawn) 36.4%
CCOC(=O)Nc1nc(-c2ccccc2)c(C(=O)c2ccccc2)s1 -13.9%
CC(C)CN(CC(C)C)C(=O)COn1nnc2ccc(S(=O)(=O)N3CCOCC3)cc21 -17.4%
Cc1cccc(N2CCN(C(=O)CN(C)S(=O)(=O)c3ccc4c(c3)CCC(=O)N4)CC2)c1C 22.7%
COc1ccc([C@H]2/C=C\CN(S(=O)(=O)c3cccc4cccnc34)[C@@H](C)C(=O)N2Cc2ccc(F)cc2)cc1 -5.57%
COc1cc(-c2nnn(Cc3ccccc3C)n2)cc(OC)c1OC -31.9%
O=C(Nc1ccccc1)NC1CC2CCC(C1)N2Cc1nnnn1Cc1ccc2c(c1)OCO2 (stereo not drawn) -1.78%
Cc1cccc(-c2ccc3c(c2)C2CC3CCN2C(=O)OCc2ccccc2)c1 (stereo not drawn) -7.63%
COc1ccc(NC(=O)Nc2nnc(-c3ccccc3SCc3ccccc3)s2)cc1 56.2%
Cc1cc(NC(=O)Nc2ccccc2)n(-c2ccccc2)n1 -39.2%
CNC(=O)c1ccc(Nc2nnc(-c3ccc(O)cc3)c3ccccc23)cc1 -10.1%
CNc1nc(-c2ccc3c(c2)CCN3C(=O)CC(C)(C)C)c(C)s1 -8.51%
COc1cc(OC)cc(C(=O)N[C@H](C(=O)Nc2nc(-c3cc(OC)ccc3OC)cs2)C(C)C)c1 -1.13%
O=C(CCCC(=O)N(CC(=O)NC1CCCC1)C1CCCC1)Nc1ccccn1 6.62%
COc1ccc(CN2CCN(C(=O)c3ccc(S(=O)(=O)NCc4ccco4)cc3)CC2)cc1 -6.51%
O=C1NCCOC(=O)[C@H](Cc2ccc(F)cc2)C/C=C\C[C@@H]1CC(=O)N(CCO)Cc1ccccc1 24.5%
COc1ccc(N2CC(C(=O)NCCC3=CCCCC3)CC2=O)c(OC)c1 (stereo not drawn) -27.6%
CCOc1cc2c3c(c1)C1(C(=O)N3C(C)(C)CC2C)C(C#N)=C(N)N2C(=C1C#N)Nc1ccccc12 (stereo not drawn) 4.74%
CC(C)C(=O)Nc1nc(-c2ccc3c(c2)CCN3C(=O)C2CC2)cs1 62.6%
Cc1cc(C)cc(NC(=O)c2ccc3c(c2)CCN3S(C)(=O)=O)c1 -12.6%
CCOC(=O)Nc1ccc2c(c1)N(C(=O)C(C)N1CCCC1)c1ccccc1CC2 (stereo not drawn) 25.8%
CCOC(=O)C1CCN(C(=O)Cn2cnc3sc(C)c(S(=O)(=O)N4CCC(C)CC4)c3c2=O)CC1 -14%
Cc1ccccc1-c1cc(C(=O)NCc2cccc(Br)c2)nn1CC1CC(c2cccc([N+](=O)[O-])c2)=NO1 (stereo not drawn) 17.5%
CN(C(=O)COn1nnc2ccc(S(=O)(=O)N3CCOCC3)cc21)c1ccccc1 -9.75%
O=c1cc(N2CCCCC2)c(-c2ccccc2)nn1Cc1cccc(F)c1 60.8%
CC(C)C(=O)N1CCc2cc(-c3csc(N)n3)ccc21 -22.1%
O=C(Nc1cccc(Cl)c1)Nc1sccc1-c1nc2ccccc2s1 -30.2%
Cc1ccccc1NC(=O)N(CCc1nc2ccccc2[nH]1)Cc1ccccc1 -0.001%
Cc1sc(NC(=O)c2cccc([N+](=O)[O-])c2)c(C(N)=O)c1-c1ccc(C(C)(C)C)cc1 -34.7%
COCCCNc1nc2c(-c3cccc(C)c3)nnn2c2ccccc12 -9.49%
COc1ccc(CCNC(=O)c2ccc3c(c2)N(Cc2ccc(F)cc2)CCS3)c(OC)c1 3.53%
COCCN(Cc1cn(C)nc1-c1ccc(Oc2ccccc2)cc1)C(C)C 4.72%
COc1ccc(OCC(O)Cn2c(Nc3cccc(C)c3)nc3c2c(=O)n(C)c(=O)n3C)cc1 (stereo not drawn) -47.7%
COc1ccc(N2CC(C(=O)NCCc3ccc(Cl)cc3)CC2=O)c(OC)c1 (stereo not drawn) -7.36%
